Data on 25 compounds can be found in PubChem BioAssay (Tox21).

Values without a mark were called inactive. Results filed as inconclusive are left out. Activity calls are given as the source filed them. Unless noted, calls come from the whole dose curve; as a rule, active = well fitted curve in the direction sought with a large enough effect in the repeat runs; inconclusive = weak or mixed curves; inactive = no such curve, though single readings can be large; an effect the other way counts as inactive or inconclusive.

A short description of assay [1]: A CellTox Green Cytotoxicity Assay to monitor cytotoxicity in HEK293 cells - 16 hour (AID 1224888). Note: nearly all actives have a fitted effect of over 35% in size. Note: potency is the fitted concentration of half-maximal effect. In short, it runs like this:
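Cells (HEK293, 600/well) and dye reagent are dispensed together. After 5 h at 37 C, 23 nL compound is pinned in. Plates stay at 37 C for 40 h with fluorescence read at 0h, 8h, 16h, 24h, 32h and 40h.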

A short description of assay [2]: qHTS RealTime-Glo MT Cell Viability Assay in HepG2 cells - 0 hour (AID 1224889). Note: nearly all actives have a fitted effect of over 50% in size. In outline: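 Cells + NanoLuc/prosubstrate dispensed (600 cells/well) → 5 h at 37 C/5% CO2 → compounds in DMSO transferred → 40 h incubation at 37 C, luminescence read at 0, 8, 16, 24, 32, 40 h.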
For orientation: In qHTS, concentration-response curves come from the screen itself.

A short description of assay [3]: A CellTox Green Cytotoxicity Assay to monitor cytotoxicity in HepG2 cells - 8 hour (AID 1224890). Note: nearly all actives have a fitted effect of over 45% in size. Note: potency is the fitted concentration of half-maximal effect. In short, it runs like this: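 Cells and non-lytic dye reagent are dispensed together (600 HepG2 cells/well) and incubated 5 h before DMSO compound transfer. Kinetic fluorescence is then recorded in the same wells during 40 h at 37 C.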
Assay [4] is described as follows: qHTS assay to identify small molecule antagonists of the estrogen receptor alpha (ER-alpha) signaling pathway using the BG1 cell line in the presence of 0.1 nM 17-beta-estradiol - cell viability counter screen (AID 1259241). Note: nearly all actives have a fitted effect of over 40% in size. In short, it runs like this: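 CellTiter-Fluor read (30 min, 37C) on ER-alpha/ERE-luc VM7Luc4E2 cells; 22 hr compound treatment; agonist 0.1 nM E2 final; same-well multiplex.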

Assay [5] in a line: qHTS assay to identify small molecule antagonists of the androgen receptor (AR) signaling pathway using the MDA cell line in the presence of 0.5 nM R1881 - cell viability counter screen (AID 1259242). Note: nearly all actives have a fitted effect of over 45% in size. In outline: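 Steps: plate MDA-kb2 cells, rest 5 hr at 37C without CO2; pin in compounds in DMSO; add R1881 to 0.5 nM final; incubate 16 hr; add CellTiter-Fluor, 30 min; read fluorescence.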

The nature of assay [6]: qHTS assay to identify small molecule phospholipidosis (PLD) inducers (AID 1259344; active = well fitted curve in the direction sought with a large enough effect; an effect the other way counts as inactive or inconclusive). In outline:
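Accumulated phospholipid, stained red by LipidTOX during 24 h compound treatment of HepG2 cells at 37 C, is quantified from images as pit number and intensity, normalised per cell using Hoechst-stained nuclei.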

Assay [7] is described as follows: qHTS assay to identify small molecule HDAC inhibitors (AID 1259364).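 Note: wild-type HCT-116 cells with endogenous class I/II HDAC activity; top concentration of the series differs between compounds; nearly all actives have a fitted effect of over 45% in size.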 In short, it runs like this: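 Cells (HCT-116, wild type) are seeded at 1,500 per well, incubated overnight, treated with compound in DMSO for 2 hr, then developed with HDAC-Glo I/II reagent for 30 min at room temperature.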
Assay [8] can be described thus: qHTS assay to identify small molecule HDAC inhibitors - cell viability counter screen (AID 1259365). Note: series mostly up to about 92 µM; nearly all actives have a fitted effect of over 50% in size. In outline:
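To flag cytotoxic hits, 1,500 wild-type HCT-116 cells per well, plated the day before, receive test compounds for 2hr at 37 C before CellTiter-Glo reagent and a luminescence read.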

The target of assay [9] is Estrogen receptor (Homo sapiens) (UniProt P03372). Description: qHTS assay to identify small molecule antagonists of the estrogen receptor alpha (ER-alpha) signaling pathway using the BG1 cell line in the presence of 0.1 nM 17-beta-estradiol (AID 1259244). Note: nearly all actives have a fitted effect of over 50% in size. In short, it runs like this:
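Antagonist mode: compounds in DMSO are pinned onto VM7Luc4E2 reporter cells, 0.1 nM final 17beta-estradiol is added, and after 22 h at 37C luciferase luminescence is measured with ONE-Glo.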
% is set by controls: 0 for no effect and ±100 for the full control effect.

Chain of Estrogen receptor (Homo sapiens) (P03372 whole entry, looked up): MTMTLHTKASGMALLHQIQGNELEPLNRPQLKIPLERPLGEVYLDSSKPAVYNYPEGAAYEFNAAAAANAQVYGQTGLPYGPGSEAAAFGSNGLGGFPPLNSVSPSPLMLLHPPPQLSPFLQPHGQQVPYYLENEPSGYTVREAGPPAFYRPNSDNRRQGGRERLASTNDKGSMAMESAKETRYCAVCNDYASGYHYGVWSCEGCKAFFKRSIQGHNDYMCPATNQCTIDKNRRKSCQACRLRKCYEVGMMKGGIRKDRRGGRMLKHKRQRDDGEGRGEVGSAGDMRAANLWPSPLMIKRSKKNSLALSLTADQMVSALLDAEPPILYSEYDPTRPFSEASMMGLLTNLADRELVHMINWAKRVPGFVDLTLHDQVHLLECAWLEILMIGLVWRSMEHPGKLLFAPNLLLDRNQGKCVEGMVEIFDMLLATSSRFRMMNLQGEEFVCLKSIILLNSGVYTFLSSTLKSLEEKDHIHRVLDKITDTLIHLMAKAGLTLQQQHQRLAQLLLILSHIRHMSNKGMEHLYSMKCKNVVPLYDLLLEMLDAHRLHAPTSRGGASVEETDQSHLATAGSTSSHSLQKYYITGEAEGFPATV

Consider `C[C@@H]1CC[C@@]2(OC1)O[C@H]1C[C@H]3[C@@H]4CC[C@H]5C[C@@H](O)CC[C@]5(C)[C@H]4CC(=O)[C@]3(C)[C@H]1[C@@H]2C`, for which, in assay [1], the activity change is -0.0716% [at 6.97 µM, stronger effect = higher value]. Also, the activity change, negative = cytotoxicity in assay [2] is 5.89% [at 6.97 µM]; in assay [4], -0.428% [at 8.39 µM]; in assay [8], 4.19% [at 8.39 µM]. Also, the cytotoxicity increase in assay [3] is -0.434% [at 6.97 µM]. Further, the viability change, negative = cytotoxic in assay [5] was 4.91% [at 8.39 µM]. Moreover, the Potency entry in assay [6] was “inactive”. Further, the activity change, negative = inhibition in assay [7] was 8.02% [at 8.39 µM].
`COc1cc(NS(=O)(=O)c2ccc(N)cc2)ncn1`: the Potency entry in assay [1], in [2], in assay [3], in assay [6] and in assay [7] was “inactive” throughout. Further, the outcome in [4], in assay [5] and in assay [8] was inactive.
`CCOC(=O)CC`: the Potency result in [1], in assay [2], in [3] and in [7] was “inactive” each time. Moreover, the result in assay [4], in [5], in assay [9] and in assay [8] was inactive.
In the case of `NC(=O)CC[C@@H](N)C(=O)O`, the Potency entry in [1], in assay [2], in assay [3], in assay [6] and in [7] was “inactive” throughout. For the same compound, the outcome in assay [4], in [5] and in [8] was inactive.
On to `COC(=O)N/N=C/c1c[n+]([O-])c2ccccc2[n+]1[O-]`, for which the Potency in [1] was 21.3 µM (active); in [3] it was 26.8 µM (active). For the same compound, the Potency entry in assay [2], in assay [6] and in [7] was “inactive” in each case. In addition, the result in [4], in assay [5] and in assay [8] was inactive.
With `CC(C)c1cc(C(C)C)cc(C(C)C)c1`, the Potency result in assay [1], in [2], in assay [3] and in [7] was “inactive” throughout. Further, the outcome in assay [4], in assay [5], in [9] and in assay [8] was inactive.
Consider `CCCCC(CC)CCC(CC(C)C)OS(=O)(=O)O` (centres undefined), for which the Potency result in assay [1], in [2], in assay [3], in assay [6] and in assay [7] was “inactive” throughout. Besides, the outcome in assay [4], in assay [5] and in [8] was inactive.
With `CC/C=C/CCCCCCCCCCOC(C)=O`, the Potency result in assay [1], in assay [2], in assay [3] and in assay [7] was “inactive” each time. Also, the outcome in assay [4], in [5], in assay [9] and in assay [8] was inactive.
Consider `Cc1nnc(C(=O)NC(C)(C)c2nc(C(=O)NCc3ccc(F)cc3)c(O)c(=O)n2C)o1`, for which the Potency entry in assay [1], in assay [2], in assay [3], in assay [6] and in assay [7] was “inactive” in each case. The result in assay [4], in assay [5] and in [8] was inactive.
Regarding `CCCCCCCOC(C)=O`, the Potency entry in assay [1], in [2], in assay [3] and in assay [7] was “inactive” each time. In addition, the outcome in assay [4], in assay [5], in assay [9] and in assay [8] was inactive.
Turning to `N=C(N)N`, the Potency result in [1], in [2], in assay [3], in assay [6] and in [7] was “inactive” throughout. Moreover, the outcome in assay [4], in assay [5] and in assay [8] was inactive.
With `NC[C@H]1O[C@H](O[C@H]2[C@H](O)[C@@H](O[C@H]3O[C@H](CO)[C@@H](O)[C@H](N)[C@H]3O)[C@H](N)C[C@@H]2N)[C@H](N)[C@@H](O)[C@@H]1O`, the activity change in assay [1] was 2% [at 15.8 µM, stronger effect = higher value]. Further, the activity change, negative = cytotoxicity in assay [2] was 5.28% [at 15.8 µM]; in assay [4], 2.9% [at 19 µM]; in assay [8] it was -0.176% [at 19 µM]. In addition, the cytotoxicity increase in assay [3] was 0.922% [at 15.8 µM]. In assay [5], the viability change, negative = cytotoxic was -0.928% [at 19 µM]. Moreover, the Potency entry in assay [6] was “inactive”. For the same compound, the activity change, negative = inhibition in assay [7] was 0.718% [at 19 µM].
On to `COCCCOc1cc(C[C@@H](C[C@H](N)[C@@H](O)C[C@H](C(=O)NCC(C)(C)C(N)=O)C(C)C)C(C)C)ccc1OC`, for which the Potency result in [1], in assay [2], in [3] and in [7] was “inactive” throughout. Further, the result in assay [4], in [5], in assay [9] and in assay [8] was inactive.
Consider `CC(C)C[P+](C)(CC(C)C)CC(C)C`, for which the Potency entry in assay [1], in [2], in assay [3] and in [7] was “inactive” in each case. The result in [4], in assay [5], in assay [9] and in assay [8] was inactive.
With `CC(C)(C)c1ccc(C(=O)CCCCl)cc1`, the Potency entry in assay [1], in assay [2] and in assay [3] was “inactive” each time. The result in assay [4], in [5], in assay [9] and in assay [8] was inactive.
In the case of `CCC(=O)OCCOc1ccccc1`, the Potency result in [1], in assay [2], in [3] and in [7] was “inactive” each time. Also, the outcome in assay [4], in assay [5], in [9] and in [8] was inactive.
For the compound `CCCOc1ccc(C(=O)OCCN(CC)CC)cc1N`, the Potency result in assay [1], in [2], in assay [3], in assay [6] and in assay [7] was “inactive” throughout. Besides, the result in [4], in assay [5] and in assay [8] was inactive.
As for `C[C@@H]1NC(=O)[C@@H](N)CNC(=O)[C@H](C2CCNC(N)=N2)NC(=O)/C(=C/NC(N)=O)NC(=O)[C@H](CNC(=O)C[C@@H](N)CCCN)NC1=O` (some centres undefined), the activity change in assay [1] was 17.5% [at 0.29 µM, stronger effect = higher value]. Besides, the activity change, negative = cytotoxicity in assay [2] was 5.25% [at 0.29 µM]; in assay [4], 6.75% [at 0.349 µM]; in [8], -0.0427% [at 0.349 µM]. For the same compound, the cytotoxicity increase in [3] is -1.65% [at 0.29 µM]. In addition, in assay [5], the viability change, negative = cytotoxic is 2.87% [at 0.349 µM]. Also, the Potency entry in [6] was “inactive”. Further, in [7], the activity change, negative = inhibition is -0.0991% [at 0.349 µM].
As for `CCCCCCC(O)CO` (centres undefined), the Potency entry in [1], in assay [2], in assay [3] and in [7] was “inactive” each time. Further, the result in [4], in assay [5], in [9] and in assay [8] was inactive.
Take `c1coc(Cn2cccc2)c1`: the Potency result in assay [1], in assay [2], in [3] and in [7] was “inactive” each time. The outcome in [4], in assay [5], in [9] and in assay [8] was inactive.
In the case of `CCCCC(CC)COC(=O)CC#N` (centres undefined), the Potency entry in assay [1], in assay [2], in assay [3] and in [7] was “inactive” each time. The result in assay [4], in assay [5], in assay [9] and in assay [8] was inactive.
In the case of `CCCCNCC`, the Potency result in [1], in [2], in [3] and in [7] was “inactive” in each case. Also, the result in assay [4], in [5], in [9] and in assay [8] was inactive.
As for `CCCc1ccc(O)c(OC)c1`, the Potency result in [1], in [2], in [3] and in assay [7] was “inactive” each time. Besides, the outcome in assay [4], in [5], in assay [9] and in assay [8] was inactive.
As to `C/C=C(\C)C=O`, the Potency entry in assay [1], in assay [2], in assay [3] and in assay [7] was “inactive” each time. For the same compound, the result in [4], in assay [5], in [9] and in [8] was inactive.
In the case of `CCOC(=O)CC(C(C)=O)C(C)=O`, the Potency result in [1], in assay [2], in [3] and in [7] was “inactive” each time. Further, the result in assay [4], in assay [5], in assay [9] and in assay [8] was inactive.
